G9a block: inhibitors of human histone lysine methyltransferase G9a | Q96KQ7 | G9a H3K9 monomethylation, AlphaScreen, 2 h | Potency, µM (highest dose often 102 µM), without a hit: top-dose activity, negative = inhibition, actives largely listed as inhibitors | 350,000 tested, 8.8% active | AID 504332; further: potency means the concentration at half of the fitted maximal effect; on the % scale 0 is the no-effect control and ±100 the full control effect; nearly all actives have a fitted effect of over 75% in size
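G9a (20 nM) preincubated 15 min RT with compounds, then 500 nM biotinylated H3K9 peptide and 20 uM SAM added; 2 h RT reaction. Monomethyl-H3K9 product detected by AlphaScreen with anti-H3K9me1 antibody, streptavidin donor and anti-rabbit IgG acceptor beads.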
HP1b binding inh: blocks HP1-beta chromodomain binding to methylated histone tails | AID 540317 | 390,000 tested, 0.56% active | Potency, µM (highest dose often 114 µM), for inactives: at the highest dose activity change, negative = inhibition, usual class: inhibitors | AlphaScreen HP1-beta / biotin-H3K9me3 peptide binding; further: potency means the concentration at half of the fitted maximal effect; nearly all actives have a fitted effect of over 70% in size
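AlphaScreen: HP1-beta (50 nM) preformed 30 min with biotin-H3(1-18)K9me3 peptide (50 nM) in PBS pH 7.4, 0.01% Tween-20. Compound added for 30 min at RT, then streptavidin donor/nickel chelate acceptor beads (10 ug/mL) for 30 min.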
L3MBTL1 inh: L3MBTL1 (human) inhibition | Q9Y468 | AlphaScreen L3MBTL1–H3K9me1 peptide binding | Potency, µM (highest dose often 57.1 µM), without a hit: at the top dose activity, negative = inhibition, hits mostly inhibitors | 230,000 tested, 0.66% active | AID 485360; further: potency means the concentration at half of the fitted maximal effect; on the % scale 0 is the no-effect control and ±100 the full control effect; nearly all actives have a fitted effect of over 60% in size
Target sequence (Q9Y468 whole entry, looked up): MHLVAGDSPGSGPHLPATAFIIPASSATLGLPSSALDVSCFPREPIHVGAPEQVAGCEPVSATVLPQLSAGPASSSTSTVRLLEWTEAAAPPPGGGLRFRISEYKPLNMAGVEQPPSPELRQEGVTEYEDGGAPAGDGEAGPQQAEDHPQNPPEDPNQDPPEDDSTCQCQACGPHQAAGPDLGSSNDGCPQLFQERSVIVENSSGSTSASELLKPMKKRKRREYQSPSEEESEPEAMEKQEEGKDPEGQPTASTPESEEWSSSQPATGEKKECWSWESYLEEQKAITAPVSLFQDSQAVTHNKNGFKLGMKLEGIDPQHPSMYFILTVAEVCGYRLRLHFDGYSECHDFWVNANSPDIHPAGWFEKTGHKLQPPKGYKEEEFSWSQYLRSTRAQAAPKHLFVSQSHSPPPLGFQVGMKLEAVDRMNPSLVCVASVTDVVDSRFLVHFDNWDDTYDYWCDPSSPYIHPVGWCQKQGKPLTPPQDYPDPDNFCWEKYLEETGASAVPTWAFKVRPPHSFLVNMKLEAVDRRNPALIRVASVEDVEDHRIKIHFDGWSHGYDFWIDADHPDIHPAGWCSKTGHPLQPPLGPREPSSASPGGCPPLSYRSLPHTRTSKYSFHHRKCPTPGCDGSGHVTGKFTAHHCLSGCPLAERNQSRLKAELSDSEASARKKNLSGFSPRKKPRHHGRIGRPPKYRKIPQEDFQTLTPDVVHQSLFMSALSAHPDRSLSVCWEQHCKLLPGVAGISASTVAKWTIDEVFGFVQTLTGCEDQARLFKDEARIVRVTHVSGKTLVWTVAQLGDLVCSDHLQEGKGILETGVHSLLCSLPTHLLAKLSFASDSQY
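L3MBTL1 (50 nM) pre-complexed 30 min with biotinylated H3(1-15)K9me1 peptide (75 nM), then compounds added for 30 min at room temperature; AlphaScreen streptavidin donor/nickel chelate acceptor beads (10 ug/mL final) read after 30 min dark incubation.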
BAZ2B inh: inhibitors of human BAZ2B bromodomain; 360,000 tested, 4.4% active; AlphaScreen BAZ2B-H3K14Ac peptide displacement; Potency, µM (doses to about 114 µM), for inactives: top-dose activity change, negative = inhibition, hits mostly inhibitors; Q9UIF8; further: potency means the concentration at half of the fitted maximal effect; on the % scale 0 is the no-effect control and ±100 the full control effect; nearly all actives have a fitted effect of over 60% in size
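Complex of BAZ2B and biotin-H3K14Ac (50 nM apiece) forms over 30 min at RT, then faces library compounds up to 110 uM for another 30 min; AlphaScreen beads added, 20 min dark incubation, luminescence read.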
PI5P4Ka inh: PI5P4K alpha (human) kinase inhibition; max response, %; PI5P4Kalpha enzyme, ADP-Glo luminescence, 60 min; active compounds read low; 330,000 tested, 1.2% active; AID 652105; active means max response of -50% or lower; inconclusive means between -30% and -50%; inactive means -30% or higher; further: value at the top dose of about 77 µM; on the % scale 0 is the no-effect control and ±100 the full control effect
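Luminescence from ADP-Glo served as readout of PI5P4Kalpha activity in a qHTS format. Reaction: enzyme, substrate, compound, ATP at 5 microM final, 60 min at RT.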
JMJD2A Tudor: JMJD2A Tudor domain (human) inhibition; AlphaScreen JMJD2A-Tudor / H3K4me3 peptide binding; Potency, µM (doses to about 114 µM), for the others: at the highest dose activity change, negative = inhibition, actives largely listed as inhibitors; 390,000 tested, 4.4% active; AID 504339; further: potency means the concentration at half of the fitted maximal effect; on the % scale 0 is the no-effect control and ±100 the full control effect; nearly all actives have a fitted effect of over 50% in size
Starred values were filed as active, the others as inactive; ! = not confirmed by another sample; [ ] = another dose, or the depositor's remark. The list is not random: actives were taken first. Their share in the collection is about 11%. Unless noted, the call rests on the fitted dose curve; in most records, active means well fitted inhibition curve with a large enough effect; inconclusive means small, poorly fitted or top-dose-only effect; inactive means no such curve, though single readings can be large or run the other way.

Screening CCOc1cccc(CNn2cnnc2)c1OCc1ccccc1Cl returned G9a block 11.3%[59 µM], HP1b binding inh 19.5%, L3MBTL1 inh -1.8%, BAZ2B inh -2.7%, PI5P4Ka inh 2.3 and JMJD2A Tudor -14.6%.
`O=C(O)CCc1ccc(-c2ccccc2)n1-c1ccc(C(=O)O)cc1` gave G9a block 14.1µM*!, HP1b binding inh 24.6%, BAZ2B inh -5.4%, PI5P4Ka inh -14.3 and JMJD2A Tudor -31.4%.
`COC(=O)c1cc2oc3ccccc3c2n1Cc1nc(-c2cccc(C)c2)oc1C` gave G9a block -6.3%[59 µM], HP1b binding inh 3.9%, BAZ2B inh -12.9% and JMJD2A Tudor -21.8%.
`O=C(CNCCc1ccccc1)N1CCc2ccccc2C1` gave G9a block 22.4µM*, HP1b binding inh inconclusive, L3MBTL1 inh 0.8%, BAZ2B inh 50.1µM*, PI5P4Ka inh 8.6 and JMJD2A Tudor 3.16µM*.
For c1ccc2nc3c(nc2c1)[nH]c1ccccc13 the results were G9a block -48.0%[59 µM], HP1b binding inh 23.6%, L3MBTL1 inh 3.5%, BAZ2B inh -6.9%, PI5P4Ka inh -1.1 and JMJD2A Tudor -18.2%.
For CCOc1cccc(NC(=O)C(Cc2cccs2)c2nn[nH]n2)c1 (stereo not drawn) the results were G9a block 56.2µM*, HP1b binding inh 11.6%, L3MBTL1 inh 4.7%, BAZ2B inh inconclusive, PI5P4Ka inh 0.0 and JMJD2A Tudor -1.1%.
For CCOC(=O)C(=O)NCC(c1ccco1)S(=O)(=O)c1cccs1 (stereo not drawn) the results were G9a block inconclusive, HP1b binding inh 24.8%, L3MBTL1 inh 4.7%, BAZ2B inh -15.5%, PI5P4Ka inh -4.7 and JMJD2A Tudor 11.2µM*.
For COc1cc(/C=C/c2sc3ccccc3[n+]2CCCS(=O)(=O)[O-])ccc1O the results were G9a block 11.2µM*, HP1b binding inh 31.6µM*, L3MBTL1 inh 28.2µM*, BAZ2B inh 44.7µM*, PI5P4Ka inh -26.1 and JMJD2A Tudor -32.6%.
`O=C(Cc1cccs1)N/N=C\c1ccc([N+](=O)[O-])s1` gave G9a block -30.9%, HP1b binding inh 6.1%, BAZ2B inh inconclusive, PI5P4Ka inh -27.8 and JMJD2A Tudor -27.5%.
Oc1ccccc1/C=N/n1c(-c2ccccc2)n[nH]c1=S was read as G9a block 1.58µM*, HP1b binding inh -17.3%, BAZ2B inh inconclusive, PI5P4Ka inh -3.0 and JMJD2A Tudor 25.1µM*.
Cc1ccc(-n2c(Cc3cccc4ccccc34)n[nH]c2=S)c(C)c1 was read as G9a block inconclusive, HP1b binding inh 17.6%, L3MBTL1 inh -6.2%[11.4 µM], BAZ2B inh -34.9%, PI5P4Ka inh -2.7 and JMJD2A Tudor -35.2%.
For CC(C)(C)C1CCC(OCC(O)CN2CCN(c3ccccn3)CC2)CC1 (stereo not drawn) the results were G9a block 31.6µM*, HP1b binding inh 24.4%, L3MBTL1 inh 1.0%, BAZ2B inh inconclusive, PI5P4Ka inh 5.6 and JMJD2A Tudor inconclusive.
For CCCCNc1oc(-c2ccc(COc3ccc(OC)cc3)o2)nc1C#N the results were G9a block -41.3%[59 µM], HP1b binding inh 11.2%, BAZ2B inh -18.7% and JMJD2A Tudor -10.6%.
`Cc1cc(C)n(C(=O)c2cccc([N+](=O)[O-])c2)n1` gave G9a block 10.5%, HP1b binding inh 27.7%, L3MBTL1 inh 8.4%, BAZ2B inh -7.9%, PI5P4Ka inh -4.5 and JMJD2A Tudor 0.7%.
For CC(=O)N1c2ccccc2C(=O)C1N1CCN(c2cccc(C)c2C)CC1 (stereo not drawn) the results were G9a block -4.0%[59 µM], HP1b binding inh 20.2%, BAZ2B inh 5.9% and JMJD2A Tudor -2.3%.
`COc1cccc(/C=N/n2c(C3CCCCC3)n[nH]c2=S)c1O` gave G9a block 2.51µM*, HP1b binding inh 16.3%, BAZ2B inh -32.0%, PI5P4Ka inh -15.7 and JMJD2A Tudor 25.1µM*.
Cc1cc(C)cc(NC(=S)NN)c1 was read as G9a block 10µM*, HP1b binding inh -10.8%, L3MBTL1 inh -11.3%, BAZ2B inh -21.1%, PI5P4Ka inh -9.5 and JMJD2A Tudor -27.6%.
Screening COc1ccc(OC)c(Nc2nc(NCCO)c3ccccc3n2)c1 returned HP1b binding inh -14.6%, L3MBTL1 inh -2.1%, BAZ2B inh 50.1µM*, PI5P4Ka inh 5.3 and JMJD2A Tudor 44.7µM*.
COc1ccc(-c2cc(C(F)(F)F)nc(S(=O)(=O)CCCC(=O)Nc3cccc(O)c3)n2)cc1OC was read as G9a block -44.4%[59 µM], HP1b binding inh 62.1%, BAZ2B inh -7.2%, PI5P4Ka inh -6.8 and JMJD2A Tudor -6.5%.
For CCc1ccc(/C=C2/SC(N3CCOCC3)=NC2=O)cc1 the results were HP1b binding inh -13.5%, L3MBTL1 inh 3.0%, BAZ2B inh -10.4%, PI5P4Ka inh -7.9 and JMJD2A Tudor -3.8%.
For Cc1sc2nc(CN3CCOCC3)nc(N3CCC(C(N)=O)CC3)c2c1C the results were G9a block -11.2%[59 µM], HP1b binding inh 53.1%, L3MBTL1 inh 1.9%, BAZ2B inh 12.6%, PI5P4Ka inh -0.4 and JMJD2A Tudor -27.5%[57.1 µM].
For CCOc1ccc(CCNC(=O)CCc2c(C)nc3c(-c4ccccc4)c(C)nn3c2C)cc1OCC the results were G9a block -5.7%[59 µM], HP1b binding inh 40.0%, BAZ2B inh 5.1% and JMJD2A Tudor 0.0%.
`C/C(=N\Nc1nc2c(s1)CCCC2)c1ccccc1` gave G9a block inconclusive, HP1b binding inh inconclusive, BAZ2B inh 44.7µM*, PI5P4Ka inh -2.0 and JMJD2A Tudor inconclusive.
Screening CCN(CC)P1(=O)OC(c2cc(OC)c(OC)c(OC)c2)=Nc2c1c(C)nn2-c1ccccc1 (stereo not drawn) returned G9a block 50.1µM*, HP1b binding inh 9.7%, L3MBTL1 inh 4.9%, BAZ2B inh inconclusive and JMJD2A Tudor -20.3%.
`COc1ccc(N(Cc2ccccc2)C(=O)c2nc(S(C)(=O)=O)ncc2Cl)cc1` gave G9a block 11.2µM*, HP1b binding inh 40.3%, BAZ2B inh -11.0% and JMJD2A Tudor -13.5%.
Screening CC(C)(C)C1CCc2nc(NC(=O)Cc3ccccc3)sc2C1 (stereo not drawn) returned G9a block -8.7%[59 µM], HP1b binding inh 33.9%, BAZ2B inh 7.1% and JMJD2A Tudor -1.3%.
For COc1cccc(-c2nnc(-c3ccc(C)o3)o2)c1 the results were G9a block 12.6µM*, HP1b binding inh 29.6%, L3MBTL1 inh -4.9%, BAZ2B inh -4.2% and JMJD2A Tudor -16.2%.
For O=C(CSc1nnc2c3ccccc3c3ccccc3c2n1)Nc1ccccc1F the results were HP1b binding inh -11.0%, L3MBTL1 inh -8.1%, BAZ2B inh 56.2µM*, PI5P4Ka inh inconclusive and JMJD2A Tudor -21.8%.
